In PubChem BioAssay (NCATS):
“And” between values parts separate entries of the source, which are not always exact repeats. Identical values can stand only once. Records with an inconclusive call do not appear. Unmarked numbers belong to inactive results. The source made the active and inactive calls. The call rests on the fitted dose curve; in most records, active means well fitted curve in the direction sought with a large enough effect; inconclusive means small, poorly fitted or top-dose-only effect, or another doubt; inactive means no such curve, though single readings can be large or run the other way. Where a SMILES comes first, the peptide text is derived from it. [ ]: non-standard residue; d: D form. pGlu = O=C1CC[C@@H](C(=O)O)N1; Thz = O=C(O)[C@@H]1CSCN1

Test: qHTS Assay for Identifying Gametocytocidal Compounds (AID 743244);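 on max response: actives lower the fluorescent signal which means gametocytes are killed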
Conditions: P. falciparum 3D7 stage III-V gametocytes, alamarBlue, 72 h; max response: stronger effect = lower value
Summary of the method: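 Compounds are pinned into medium, gametocytes (stage III–V, 3D7, 20,000 cells/well) added, and plates held 72 h at 37 °C in 5% CO2. AlamarBlue follows for 24 h before fluorescence reading.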
On the % scale 0 is the no-effect control and ±100 the full control effect; potency means the concentration at half of the fitted maximal effect.

Q: Which max response does the source give for `C[S+](CC[C@H](N)C(=O)O)C[C@H]1O[C@@H](n2cnc3c(N)ncnc32)[C@H](O)[C@@H]1O` (some centres not stated) here?
A: 6.19% and -10.1%

Q: With `C[C@H](O)[C@H](O)[C@H]1CNc2nc(N)[nH]c(=O)c2N1` as the molecule, how does the max response read?
A: -5.73%

Q: Which max response does the source give for `O=C(O)COc1ccc(C(=O)c2cccs2)c(Cl)c1Cl` here?
A: -3.69% and 20.3%

Q: With `Cc1ccc(S(=O)(=O)/C=C/C#N)cc1` as the molecule, how does the Potency read?
A: 3.55 µM (active)

Q: For `Nc1nc(Cl)nc2c1ncn2[C@@H]1O[C@H](COP(=O)(O)OP(=O)(O)OP(=O)(O)O)[C@@H](O)[C@H]1O`, which max response is on record?
A: 20.1%

Q: For `COc1cc(CNC(=O)CCCC/C=C/C(C)C)ccc1O`, which max response is on record?
A: 10.1%

Q: For `O=C1CC[C@@H](C(=O)N2CSC[C@H]2C(=O)O)N1` ([pGlu]-[Thz]-OH), which max response is on record?
A: 5.51%

Q: With `COC(=O)C1=C(C)NC(C)=C(C(=O)OCC(C)=O)C1c1ccccc1[N+](=O)[O-]` (configuration not stated) as the molecule, how does the max response read?
A: 14.8%

Q: With `O=C(O)[C@H](O)[C@@H](O)[C@H](O)[C@H](O)CO` as the molecule, how does the max response read?
A: -9.36% and 0.225%

Q: Which max response does the source give for `Nc1nc(SCc2ccc([N+](=O)[O-])cc2)c2ncn([C@@H]3O[C@H](CO)[C@@H](O)[C@H]3O)c2n1` here?
A: 22.6%

Q: For `CC(=O)O[C@H]1C[C@@]2(C)[C@@H](C[C@@H](O)[C@H]3[C@@]4(C)CC[C@@H](O)[C@@H](C)[C@@H]4CC[C@@]32C)/C1=C(\CCC=C(C)C)C(=O)O`, which max response is on record?
A: -4.85%

Q: Which max response does the source give for `CC(=O)SCC(CC(=O)c1ccc(C)cc1)C(=O)O` (configuration not stated) here?
A: 17.7%

Q: For `C[N+]1(C)C2CC(OC(=O)[C@H](CO)c3ccccc3)CC1C1OC12` (some centres not stated), which max response is on record?
A: -7.69% and 8.7%

Q: For `CCc1c(C(=O)NCCc2ccc(N3CCCCC3)cc2)[nH]c2ccc(Cl)cc12`, which max response is on record?
A: 11.6%

Q: With `C[N+]1(C)[C@@H]2CC(OC(=O)[C@H](CO)c3ccccc3)C[C@H]1[C@@H]1O[C@@H]12` (some centres not stated) as the molecule, how does the max response read?
A: -10.6%

Q: For `c1ccc2sc(SSc3nc4ccccc4s3)nc2c1`, which max response is on record?
A: 10.7%

Q: With `COc1ccc(-c2cc(=S)ss2)cc1` as the molecule, how does the max response read?
A: 9.16%

Q: With `Cc1c(C(=O)O)c(O)cc2c1C(=O)c1c(O)c([C@@H]3O[C@H](CO)[C@@H](O)[C@H](O)[C@H]3O)c(O)c(O)c1C2=O` as the molecule, how does the max response read?
A: -1.02%

Q: Which Potency does the source give for `CC[C@@H](C)[C@H]1O[C@]2(CC[C@H]1C)C[C@@H]1C[C@@H](CC=C(C)[C@@H](O[C@H]3C[C@H](OC)[C@@H](O[C@H]4C[C@H](OC)[C@@H](O)[C@H](C)O4)[C@H](C)O3)[C@@H](C)C=CC=C3CO[C@@H]4[C@H](O)C(C)=C[C@@H](C(=O)O1)[C@]34O)O2` here?
A: 2.64 µM (active)

Q: With `O=C(O)CC1CC(c2ccccc2)=NO1` (configuration not stated) as the molecule, how does the max response read?
A: -4.91%

Q: Which max response does the source give for `O=C(O)Cc1ccc(-c2ccccc2)cc1` here?
A: -0.327%

Q: For `CC(=O)[C@]1(O)Cc2c(O)c3c(c(O)c2[C@@H](O[C@H]2C[C@H](N)[C@H](O)[C@H](C)O2)C1)C(=O)c1c(O)cccc1C3=O`, which Potency is on record?
A: 5.62 µM (active)

Q: Which max response does the source give for `CO[C@@]1(NC(=O)Cc2cccs2)C(=O)N2C(C(=O)O)=C(COC(N)=O)CS[C@@H]21` here?
A: -0.875% and -15%

Q: With `Cc1onc(-c2c(F)cccc2Cl)c1C(=O)N[C@@H]1C(=O)N2[C@@H]1SC(C)(C)[C@@H]2C(=O)O` as the molecule, how does the max response read?
A: 16.8% and -3.16%

Q: With `CC1(C)S[C@@H]2[C@H](NC(=O)[C@H](N)c3ccc(O)cc3)C(=O)N2[C@H]1C(=O)O` as the molecule, how does the max response read?
A: 4.64% and 10.7%

Q: For `CCCCCCCCCCCCCCCC(=O)OC(C)C`, which max response is on record?
A: 3.03%

Q: For `Nc1ccc(C(=O)O)c(O)c1`, which max response is on record?
A: 1.29%

Q: For `COc1cc2c3cc1Oc1cc(ccc1O)C[C@@H]1c4c(cc(OC)c(O)c4Oc4ccc(cc4)C[C@@H]3N(C)CC2)CC[N+]1(C)C`, which max response is on record?
A: 1.34%

Q: With `Nc1cc(-c2ccncc2)c[nH]c1=O` as the molecule, how does the max response read?
A: 14.6%

Q: Which max response does the source give for `CC(=O)c1ccc(OCC(=O)N2CCCCC2)cc1` here?
A: 6.76%

Q: With `O=C(O)[C@H](CC(=O)N1C[C@H]2CCCC[C@H]2C1)Cc1ccccc1` as the molecule, how does the max response read?
A: -8.96%

Q: Which max response does the source give for `CC1(C)[C@@H](O[C@H]2O[C@H](C(=O)O)[C@@H](O)[C@H](O)[C@H]2O[C@@H]2O[C@H](C(=O)O)[C@@H](O)[C@H](O)[C@H]2O)CC[C@]2(C)[C@H]3C(=O)C=C4[C@@H]5C[C@@](C)(C(=O)O)CC[C@]5(C)CC[C@@]4(C)[C@]3(C)CC[C@@H]12` here?
A: 1.42% and -3.92%
